Reference: PubChem BioAssay (NCI)
The panel holds about 83,000 compounds, 20% with a hit somewhere; the sample as a whole holds those more often.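 Treatment: one concentration, 48 hours, 96-well format. Scoring: percent growth, with anything below 10 considered active.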 Unmarked numbers belong to inactive results. Active and inactive are the calls of the source.

Legend:
Assay in all cases: NCI-60 one-dose screen, 48 h (100 = growth as untreated, 0 = no growth, -100 = all killed)
Settings in all cases: 10 µM unless noted
DU-145 prostate = tested on: DU-145 prostate
K-562 leukemia = tested on: K-562 leukemia
MALME-3M melanoma = tested on: MALME-3M melanoma
MDA-MB-231 breast = tested on: MDA-MB-231 breast
RXF 393 renal = tested on: RXF 393 renal
SF-268 CNS = tested on: SF-268 CNS
SF-295 CNS = tested on: SF-295 CNS
SF-539 CNS = tested on: SF-539 CNS
UACC-257 melanoma = tested on: UACC-257 melanoma
M14 melanoma = tested on: M14 melanoma

Structure (SMILES)	growth (DU-145 prostate)	growth (K-562 leukemia)	growth (MALME-3M melanoma)	growth (MDA-MB-231 breast)	growth (RXF 393 renal)	growth (SF-268 CNS)	growth (SF-295 CNS)	growth (SF-539 CNS)	growth (UACC-257 melanoma)	growth (M14 melanoma)
O=C(O)c1ccc(-n2c(=O)n(-c3cccc(C(F)(F)F)c3)c(=O)c3cc(-c4ccc(F)cc4F)ccc32)cc1	25.9%	5.71% (active)	-12.8% (active)	-25.8% (active)	-1.85% (active)	22.1%	-12.6% (active)	17.8%	-1.96% (active)	18.6%
Nc1ncc(-c2ccc3ncnc(NCc4ccccc4)c3c2)cn1	23.7%	67.6%	38%	39.8%	8.82% (active)	44.8%	47.4%	44.3%	85.1%	65.6%
CS(=O)(=O)c1ccc(/C(=N/N=C(N)N)c2ccc(F)cc2)cc1	106%	25.1%	97.4%	105%	86.1%	78.9%	71%	99.5%	76.9%	67.2%
N#Cc1c(-c2cccs2)cc(-c2cnccn2)nc1SCC(=O)N/N=C/c1ccc(Cl)cc1	104%	96.7%	115%	94.9%	92.2%	102%	98.7%	100%	110%	111%
Cc1cc(NS(=O)(=O)c2ccc(NC(=O)CSc3nc4ccccc4c(=O)n3-c3ccccc3)cc2)no1	108%	54.1%	94.7%	98.7%	93.8%	98.9%	99.2%	95.3%	98.4%	90.3%
O=C1C(N2CCN(c3ccccc3)CC2)=C(Cl)C(=O)c2ncccc21	45.7%	6.19% (active)	-1.87% (active)	75.3%	27.8%	79.4%	103%	81.2%	55.4%	69.6%
Cc1ccc(S(=O)(=O)c2nc(-c3ccc(F)cc3)oc2S(C)(=O)=O)cc1	77%	1.76% (active)	-45.6% (active)	65%	40.3%	95.1%	95.4%	58.1%	90.3%	64%
C#Cc1nc(/C=C/CCCCCCC(=O)NO)cs1	23.8%	13.1%	22%	-31% (active)	-6.54% (active)	83.2%	82.5%	-89.4% (active)	56.6%	62.4%
CC/C(=C(/c1ccc(Cl)cc1)c1ccc(OCCN)cc1)c1ccccc1	82.7%	19.7%	94.8%	86.6%	92.8%	103%	107%	98.6%	106%	88.7%
CN(C)c1ccc(/C=N/Nc2nc(N/N=C/c3ccc(N(C)C)cc3)nc(N3CCCCC3)n2)cc1	77.5%	3.08% (active)	-67.3% (active)	68.6%	93.3%	105%	107%	-12.3% (active)	104%	72.8%
Cc1ccccc1NC(=O)Nc1nc2ccc([N+](=O)[O-])cc2s1	20.3%	5.43% (active)	-6.54% (active)	17.6%	12.1%	18.6%	6.9% (active)	13.6%	-1.96% (active)	19.9%
CC(=O)OC[C@]12CC[C@@H](C(=O)/C=C/c3cccnc3)[C@@H]1[C@H]1CC[C@@H]3[C@@]4(C)CC[C@H](OC(C)=O)C(C)(C)[C@@H]4CC[C@@]3(C)[C@]1(C)CC2	45.7%	13.1%	-66.3% (active)	-40.5% (active)	-71.6% (active)	42.2%	29.7%	-52.7% (active)	-4.75% (active)	12.2%
CCOC(=O)C(=O)Nc1ccc2c(ccn2C(=O)c2cccc(F)c2)c1	67.7%	101%	102%	107%	104%	99%	92%	91.5%	99.1%	95.3%
NNc1nnc2nc(Nc3ccccc3)nc(Nc3ccc(S(N)(=O)=O)cc3)n12	112%	101%	101%	95.8%	101%	107%	106%	96.5%	106%	108%
COc1ccc(Cn2cc(C#N)c(N)c2C(C)=O)cc1	107%	103%	102%	94.8%	102%	96.5%	110%	99.5%	106%	110%
CCNC(=O)Oc1ccc(/C(=C(/C)c2ccc(Cl)cc2)c2ccc(OCCN3CCCCCC3)cc2)cc1	58.5%	5.06% (active)	-58.4% (active)	21.3%	-10.3% (active)	53.9%	-40.1% (active)	-44% (active)	-19.9% (active)	-76.5% (active)
O=C(NCCNc1cc(-c2cn(-c3ccccc3)nc2-c2cccc(O)c2)ccn1)Nc1cc(C(F)(F)F)cc(C(F)(F)F)c1	106%	86.9%	90.6%	92.9%	86.7%	88.8%	89.8%	89.3%	101%	89%
O=C1[C@@H]2Cc3c([nH]c4ccccc34)[C@H](c3ccc(Br)cc3)N2C(=O)CN1C1CCN(Cc2c(Cl)cccc2Cl)CC1	96.3%	74.2%	107%	89%	120%	81.3%	100%	105%	102%	92.8%
CCOC(=O)C1=C(C)NC(C)=C(C(=O)OCc2ccccc2)C1c1cccc(C#N)c1 (stereo not given)	57.2%	16.9%	38%	52.3%	44.5%	57.1%	15.5%	23.1%	55.9%	14.6%
O=S(=O)(NCCCNc1nccc(-c2[nH]c(-c3ccccc3)nc2-c2ccc(F)c(O)c2)n1)c1ccccc1	113%	60.6%	-4.84% (active)	81.7%	121%	90.7%	96.9%	105%	22.4%	27.8%
CC1=C(C)C(=O)C(Nc2cccc(C(=O)OC(C)(C)C)c2)=C(Cl)C1=O	103%	21.6%	94.4%	48.9%	103%	92%	105%	96.6%	91.4%	83.3%
O=C(CSc1nc2ccccc2c(=O)n1-c1ccccc1)Nc1ccc(S(=O)(=O)Nc2nccs2)cc1	84.1%	58.2%	88.5%	74.1%	76.5%	44.5%	98.2%	69%	62.8%	78.6%
CCCNNC(=O)c1ccc(-c2ccc(NC(=O)CCCCCCC(=O)N[C@H](C(=O)N3C[C@H](O)C[C@H]3C(=O)N[C@@H](C)c3ccc(-c4scnc4C)cc3)C(C)(C)C)cc2)cc1	32.4%	15.5%	32%	24.1%	-33% (active)	46.3%	46.8%	27.3%	23.6%	39.8%
O=C(Nc1ccc(N2CCOCC2)cc1)Nc1ccc2c(ccn2C(=O)c2cccc(F)c2)c1	60.2%	77.3%	49.4%	60.1%	-0.178% (active)	65.2%	32.5%	28.3%	61.2%	51.3%
CCOC(=O)C1=C(C)NC(C)=C(C(=O)OC(C)C)C1c1cccc(C#N)c1 (stereo not given)	104%	93.9%	97.2%	95.2%	90.8%	96.9%	106%	104%	104%	105%
COc1ccc(/C=N/NC(=O)c2c(N)nn(C)c2Nc2ccccc2)cc1	76.3%	19.2%	44.7%	65.1%	37.3%	58.6%	9.85% (active)	40.2%	56.4%	13%
